From PubChem
PRC2 inh: EZH2/PRC2 methyltransferase inhibitors, primary screen, biochemical, DELFIA time-resolved fluorescence, single point. actives 0.35% (n = 57,000). PRC2 H3K27 methylation, DELFIA TRF, 1 h. AID 651548, 2012. inhibition, % at 12.5 µM;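 active = mean inhibition of replicates at least 50% and every single replicate also reaching 50%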;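 note: dimethyl H3K27 on biotinylated H3 21-44 peptide detected by antibody; plate controls were median neutral control wells for no effect and median positive control wells for full effect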
Target sequence (Q15910 whole entry, looked up): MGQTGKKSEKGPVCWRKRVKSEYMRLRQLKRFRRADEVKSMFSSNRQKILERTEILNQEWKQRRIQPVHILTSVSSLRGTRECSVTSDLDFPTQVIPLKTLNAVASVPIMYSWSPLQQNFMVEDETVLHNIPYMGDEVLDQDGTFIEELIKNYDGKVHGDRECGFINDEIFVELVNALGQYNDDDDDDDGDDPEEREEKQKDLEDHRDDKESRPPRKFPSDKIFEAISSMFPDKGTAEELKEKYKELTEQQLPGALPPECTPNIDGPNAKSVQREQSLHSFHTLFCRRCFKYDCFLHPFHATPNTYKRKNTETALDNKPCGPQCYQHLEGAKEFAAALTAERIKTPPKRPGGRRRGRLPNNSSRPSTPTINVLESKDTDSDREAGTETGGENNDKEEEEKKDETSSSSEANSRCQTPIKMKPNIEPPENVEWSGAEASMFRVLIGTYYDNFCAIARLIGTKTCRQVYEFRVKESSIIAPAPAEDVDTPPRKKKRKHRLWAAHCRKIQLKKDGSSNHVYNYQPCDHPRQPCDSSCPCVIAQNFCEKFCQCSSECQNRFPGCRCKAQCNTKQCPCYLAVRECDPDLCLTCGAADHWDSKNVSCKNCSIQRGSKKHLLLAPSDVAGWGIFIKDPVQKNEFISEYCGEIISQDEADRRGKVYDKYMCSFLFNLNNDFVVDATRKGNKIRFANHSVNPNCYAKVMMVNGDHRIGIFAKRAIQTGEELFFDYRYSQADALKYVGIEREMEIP
* hit, by the source's call. The sample as a whole holds a higher share of hits than the screen did.

SMILES	PRC2 inh
COc1cccc(N(CC(=O)Nc2cccc(Cl)c2C)S(C)(=O)=O)c1	-1
COc1ccc(NC(=O)CNC(=O)c2ccc(F)cc2)cc1	-1
CC(=O)Nc1ccc(NC(=O)CN(c2ccc(Br)c(C)c2)S(C)(=O)=O)cc1	-2
C[C@H](CO)N1C[C@H](C)[C@H](CN(C)Cc2ccccc2)Oc2cc(C3=CCCCC3)ccc2S1(=O)=O	22
COc1ccc([Si](C)(C)[C@@H]2[C@@H](CCO)O[C@]3(C(=O)N(Cc4ccc(NC(C)=O)cc4)c4ccccc43)[C@H]2C)cc1	20
Cc1ccc([N+](=O)[O-])cc1NC(=O)CSc1nnnn1-c1ccccc1	8
C[C@H]1CN([C@@H](C)CO)C(=O)c2cc(NS(=O)(=O)c3cccs3)ccc2O[C@@H]1CN(C)Cc1ccccc1	3
Cc1ccc(NC(=O)CSc2nc3sc(C)c(C)c3c(=O)n2-c2ccc(C)c(C)c2)cc1	15
C[C@@H]1CC[C@]2(C(=O)OC3OC(CO)C(OC4OC(CO)C(O)C(O)C4O)C(O)C3O)CC[C@]3(C)C(=CCC4[C@@]5(C)CC[C@H](O)[C@](C)(C(=O)O)C5CC[C@]43C)C2[C@]1(C)O (stereo partly specified)	60*
C[C@@H]1CN([C@H](C)CO)S(=O)(=O)c2ccc(/C=C/c3ccccc3)cc2O[C@H]1CN(C)Cc1ccccc1	10
C=CCNC(=O)[C@H]1[C@@H]2C(=O)O[C@@H](c3ccccc3)[C@@H](c3ccccc3)N2[C@@H](c2ccccc2OCCO)[C@]12C(=O)Nc1ccc(C#Cc3ccc(OC)cc3)cc12	-19
Fc1ccccc1CSc1nnc(-c2cnccn2)n1Cc1ccco1	2
CCOc1cccc(/C=N/NC(=O)CCCCC(=O)NO)c1OCC	6
N#C/C(=C\c1ccc(O)c(O)c1)C(=O)c1ccc(O)c(O)c1	94*
O=c1c(O[C@@H]2O[C@H](CO)[C@H](O)[C@H](O)[C@H]2O)c(-c2ccc(O)cc2)oc2cc(O)cc(O)c12	5
COC(=O)C1=CO[C@@H](O[C@@H]2O[C@H](CO)[C@@H](O)[C@H](O)[C@H]2O)[C@@H]2[C@@H]3CN4CCc5c([nH]c6ccccc56)[C@]4(C[C@H]12)O3	52*
CCCCN(CCCC)c1ccc(/C=N/NC(=O)CCCCCCC(=O)OC)cc1	80*
COc1cc(C2OCC3(OC4OC(CO)C(O)C(O)C4O)C(c4ccc(O)c(OC)c4)OCC23)ccc1O (stereo unspecified)	-21
Cc1cc(Cl)ccc1N(CC(=O)Nc1cc(Cl)cc(Cl)c1)S(C)(=O)=O	27
C=C1C(O)CC2C(C(=O)OC)=CO[C@@H](O[C@@H]3O[C@H](CO)[C@@H](O)[C@H](O)[C@H]3O)C12 (stereo partly specified)	25
O=C(Nc1ccccc1[N+](=O)[O-])C1Cc2ccccc2CN1S(=O)(=O)c1ccc(F)cc1 (stereo unspecified)	6
C/C=C/[C@H](CCn1cc(CCO)nn1)[Si](C)(C)c1ccc(OC)cc1	27
Cc1cccc(C)c1OCC(=O)Nc1sc(C)c(C)c1C(N)=O	-6
Cc1ccc(NC(=O)CCC(=O)c2ccc(Oc3ccccc3)cc2)cc1	52*
Cc1ccc(NC(=O)CN(c2ccc(Cl)c(C(F)(F)F)c2)S(C)(=O)=O)cc1	13
SMILES	PRC2 inh
C[C@H](CO)N1C[C@H](C)[C@H](CN(C)C(=O)CC2CC2)Oc2cc(C3=CCCC3)ccc2S1(=O)=O	55*
CSc1cccc(N2C(=S)NC3c4ccccc4OC24CCCC34)c1 (stereo unspecified)	14
COC(=O)c1ccc(C2C(Oc3ccc(OC)cc3)C(=O)N2Cc2ccc(F)cc2)cc1 (stereo unspecified)	51*
COc1ccc(C(=O)Nc2ccc(CN3C(=O)[C@]4(O[C@H](CC(=O)N5Cc6ccccc6C[C@H]5CO)[C@@H]([Si](C)(C)c5ccc(OC)cc5)[C@@H]4C)c4ccccc43)cc2)cc1	-2
COc1cc(O)cc2c1C(=O)OC(C)C2 (stereo unspecified)	12
COc1ccc(-c2nc(SCC(=O)Nc3ccc(Cl)cc3)[nH]c(=O)c2C#N)cc1	29
Cc1cc(C)c(NC(=O)CSc2nnc(-c3cccnc3)s2)c([N+](=O)[O-])c1	3
COc1cc(/C=C/C(=O)CC(=O)/C=C/c2ccc(O)c(OC)c2)ccc1O	10
COc1ccc(C(C)(C)C)cc1NC(=S)Nc1ccc(S(=O)(=O)Nc2ncccn2)cc1	-2
COc1ccc(C(C)C)cc1S(=O)(=O)Nc1cccc(C(=O)O)c1	-3
N#Cc1c(NC(=O)COc2ccc(C(=O)NC3CCCCC3)cc2)sc2c1CCC2	-8
C[C@H]1CN([C@@H](C)CO)S(=O)(=O)c2ccc(Br)cc2O[C@H]1CN(C)Cc1ccc(F)cc1	24
Cc1cc(C)nc(NS(=O)(=O)c2ccc(NC(=O)c3ccc(C(=O)c4ccccc4)cc3)cc2)n1	7
N#Cc1ccccc1CSc1nnc(Cc2cccc3ccccc23)n1-c1ccccc1	26
CO[C@@H]1CN(C)C(=O)c2ccc(NS(=O)(=O)c3cccc(F)c3)cc2OC[C@@H](C)N(Cc2cc(F)ccc2F)C[C@@H]1C	48
COc1ccc([Si](C)(C)[C@@H]2[C@@H](CC(=O)N3Cc4ccccc4C[C@H]3CO)O[C@]3(C(=O)N(C)c4c(Br)cc(C)cc43)[C@H]2C)cc1	18
COc1cccc2c1C(=O)CC(c1ccccc1)O2 (stereo unspecified)	-11
O=C(Nc1ccc(S(=O)(=O)Nc2ncccn2)cc1)c1ccc(-c2ccccc2)cc1	28
O=C(CSc1n[nH]c(-c2ccccc2)n1)Nc1ccc(Br)cc1	7
COc1ccc(OC)c(NC(=O)CSc2nc3sc4c(c3c(=O)n2-c2ccccc2)CCCC4)c1	-3
COC(=O)c1ccccc1NC(=O)CCSc1ccc(C)cc1	54*
O=C(CCCN1C(=O)c2ccccc2C1=O)Nc1ccc(Cl)c(C(F)(F)F)c1	13
COc1ccc(Cl)cc1NC(=O)CN(C)S(=O)(=O)c1ccc2ccccc2c1	11
O=C(Oc1ccc([C@@H]2Oc3cc(O)cc(O)c3C[C@H]2O)cc1O)c1cc(O)c(O)c(O)c1	99*
O=C(O)c1cccc(CSc2n[nH]c(-c3ccc(Cl)cc3)n2)c1	-22
SMILES	PRC2 inh
C[C@@H]1O[C@@H](O[C@H]2[C@H](O[C@H]3CC[C@@]4(C)C(CC[C@]5(C)C4CC=C4C6CC(C)(C)CC[C@]6(C(=O)O[C@@H]6O[C@H](CO[C@@H]7O[C@H](CO)[C@@H](O[C@@H]8O[C@@H](C)[C@H](O)[C@@H](O)[C@H]8O)[C@H](O)[C@H]7O)[C@@H](O)[C@H](O)[C@H]6O)CC[C@]45C)[C@]3(C)CO)OC[C@H](O)[C@@H]2O)[C@H](O)[C@H](O)[C@H]1O (stereo partly specified)	20
COc1ccc(OCC(=O)Nc2sc3c(c2C#N)CCC3)cc1	13
COC(=O)c1ccc(Cl)c(NC(=O)CSc2nnc(-c3cc(OC)cc(OC)c3)o2)c1	-11
C[C@@H]1CN([C@H](C)CO)S(=O)(=O)c2ccc(C3=CCCC3)cc2O[C@@H]1CN(C)C(=O)CC1CC1	15
Cc1cc2oc(=O)cc(CN(C)Cc3ccccc3)c2cc1C(C)C	50*
Cc1nn2c(CN(c3ccccc3)S(=O)(=O)c3ccccc3)nnc2c2ccccc12	6
CS(=O)(=O)N(CC(=O)Nc1ccccc1C(F)(F)F)C1CCCCC1	0
Cc1nnc(Sc2ccc(/C=N/NC(=O)c3ccc(C(=O)NO)cc3)o2)n1C	7
CCn1c(SCC(=O)Nc2cccc(F)c2)nnc1-c1ccc(C)cc1	6
O=C(CCSc1nnc(-c2ccccc2)o1)Nc1ccc(F)cc1	-15
COc1cc(O)c(OC)c2c1C(=O)CC(c1ccccc1)O2 (stereo unspecified)	77*
O=C(CSc1nnc(-c2ccc(Cl)cc2)n1-c1ccc(F)cc1)Nc1ccccc1F	0
CSc1nc(N2CCCCC2)c2c(c1C#N)CCCC2	63*
O=c1c(-c2ccc(O)cc2)coc2cc(O)cc(O)c12	13
